Results as given in ChEMBL document CHEMBL3988442, “University of Dundee, Small-Polar-MMV Screening Library” (2021).
For some of these results: Measured potencies and affinities stand elsewhere.

What was measured:
Design in all cases: scale not given: direction of the effect not stated beside the values
[1] = molecular target: Protein translocase subunit SecA (Escherichia coli (strain K12)) (UniProt P10408); assay: Assay to Identify E. coli SecA ATPase Inhibitors; type: functional; conditions: 30 µM
Chain of Protein translocase subunit SecA (Escherichia coli (strain K12)) (P10408 whole entry): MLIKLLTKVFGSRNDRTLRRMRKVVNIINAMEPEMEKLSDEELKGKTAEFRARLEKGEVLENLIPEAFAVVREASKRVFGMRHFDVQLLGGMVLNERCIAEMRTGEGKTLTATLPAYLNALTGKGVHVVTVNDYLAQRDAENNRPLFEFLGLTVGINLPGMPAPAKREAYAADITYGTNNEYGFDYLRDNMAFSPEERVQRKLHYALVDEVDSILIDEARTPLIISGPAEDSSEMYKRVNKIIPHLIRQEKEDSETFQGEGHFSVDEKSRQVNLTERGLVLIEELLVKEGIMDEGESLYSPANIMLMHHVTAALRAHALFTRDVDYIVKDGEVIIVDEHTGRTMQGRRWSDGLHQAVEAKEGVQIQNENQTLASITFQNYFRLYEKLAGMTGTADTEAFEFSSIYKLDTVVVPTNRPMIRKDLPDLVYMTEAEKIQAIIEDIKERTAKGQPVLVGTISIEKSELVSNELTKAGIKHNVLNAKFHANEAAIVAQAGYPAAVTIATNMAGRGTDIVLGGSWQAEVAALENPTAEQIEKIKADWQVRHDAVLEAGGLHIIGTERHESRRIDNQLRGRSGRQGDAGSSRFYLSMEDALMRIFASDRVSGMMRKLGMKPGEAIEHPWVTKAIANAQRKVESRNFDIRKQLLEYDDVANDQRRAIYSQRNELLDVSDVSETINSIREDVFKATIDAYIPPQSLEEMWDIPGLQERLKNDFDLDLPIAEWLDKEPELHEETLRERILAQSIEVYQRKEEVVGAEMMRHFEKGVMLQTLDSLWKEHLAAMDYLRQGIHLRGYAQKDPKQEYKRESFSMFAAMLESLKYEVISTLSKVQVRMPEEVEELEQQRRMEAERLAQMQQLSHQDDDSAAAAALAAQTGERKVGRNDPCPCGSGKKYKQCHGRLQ

[2] = molecular target: T1, Ubiquitin-activating enzyme e1, putative (Leishmania donovani (strain BPK282A1)) (UniProt E9BSI1); assay: Leishmania donovani Ubiquitin Activating Enzyme (LdE1); type: functional; conditions: 30 µM
T1 sequence (whole entry): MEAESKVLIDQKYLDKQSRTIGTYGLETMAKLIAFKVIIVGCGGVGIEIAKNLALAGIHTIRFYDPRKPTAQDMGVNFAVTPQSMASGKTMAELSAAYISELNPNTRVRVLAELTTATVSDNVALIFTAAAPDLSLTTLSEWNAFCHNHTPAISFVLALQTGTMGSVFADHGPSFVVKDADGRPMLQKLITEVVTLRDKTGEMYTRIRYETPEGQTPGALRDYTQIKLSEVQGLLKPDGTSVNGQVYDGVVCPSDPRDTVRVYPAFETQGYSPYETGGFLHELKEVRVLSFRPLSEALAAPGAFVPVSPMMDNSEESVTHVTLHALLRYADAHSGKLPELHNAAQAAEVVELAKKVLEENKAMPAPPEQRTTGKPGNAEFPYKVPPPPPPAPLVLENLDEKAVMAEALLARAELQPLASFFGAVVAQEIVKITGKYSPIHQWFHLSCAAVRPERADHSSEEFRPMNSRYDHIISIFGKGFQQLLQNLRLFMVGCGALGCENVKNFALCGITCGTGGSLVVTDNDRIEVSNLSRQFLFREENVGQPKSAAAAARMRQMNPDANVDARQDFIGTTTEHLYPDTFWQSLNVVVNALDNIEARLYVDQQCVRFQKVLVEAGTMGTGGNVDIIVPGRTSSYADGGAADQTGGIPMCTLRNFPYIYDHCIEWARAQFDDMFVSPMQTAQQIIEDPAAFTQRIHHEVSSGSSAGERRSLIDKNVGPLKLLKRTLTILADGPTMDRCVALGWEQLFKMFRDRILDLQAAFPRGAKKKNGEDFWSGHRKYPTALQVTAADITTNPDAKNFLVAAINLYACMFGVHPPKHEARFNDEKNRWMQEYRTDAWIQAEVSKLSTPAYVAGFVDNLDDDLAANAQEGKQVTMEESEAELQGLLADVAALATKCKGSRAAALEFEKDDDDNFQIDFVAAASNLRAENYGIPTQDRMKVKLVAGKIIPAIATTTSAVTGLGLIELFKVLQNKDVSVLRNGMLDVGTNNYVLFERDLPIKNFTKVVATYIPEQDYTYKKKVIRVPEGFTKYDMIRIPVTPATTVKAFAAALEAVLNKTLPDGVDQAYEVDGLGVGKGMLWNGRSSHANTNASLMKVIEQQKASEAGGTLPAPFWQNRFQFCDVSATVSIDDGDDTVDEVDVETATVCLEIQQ

[3] = molecular target: AMP-activated protein kinase, AMPK (Homo sapiens) (UniProt P54646+O43741+P54619+Q9UGJ0+Q9Y478+Q13131+Q9UGI9); assay: AMP-dependent Kinase enzyme assay. An in vitro enzyme assay that detects ADP turnover that is directly proportional to AMPK activity. This uses naive AMPK that is activated during the assay with MK-8722; type: functional; conditions: 30 µM
[4] = molecular target: Sialic acid-binding Ig-like lectin 9 (Homo sapiens) (UniProt Q9Y336); assay: Hs-Siglec9 ALPHAscreen SOP 20170721; conditions: 10 µM
Chain of Sialic acid-binding Ig-like lectin 9 (Homo sapiens) (Q9Y336 whole entry): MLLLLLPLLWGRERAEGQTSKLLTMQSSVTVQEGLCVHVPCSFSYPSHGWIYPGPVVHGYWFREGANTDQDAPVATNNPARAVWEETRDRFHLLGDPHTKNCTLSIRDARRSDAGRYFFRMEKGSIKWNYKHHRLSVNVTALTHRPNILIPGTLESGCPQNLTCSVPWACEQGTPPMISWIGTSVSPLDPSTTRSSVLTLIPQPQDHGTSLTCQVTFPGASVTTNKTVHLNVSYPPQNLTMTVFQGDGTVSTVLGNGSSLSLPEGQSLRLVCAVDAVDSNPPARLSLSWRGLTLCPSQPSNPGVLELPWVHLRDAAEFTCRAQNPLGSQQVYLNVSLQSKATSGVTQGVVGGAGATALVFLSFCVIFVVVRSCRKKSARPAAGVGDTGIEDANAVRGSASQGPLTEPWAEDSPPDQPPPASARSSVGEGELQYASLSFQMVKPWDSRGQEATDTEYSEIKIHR

[5] = test system: Trypanosoma cruzi; assay: Trypanosoma cruzi phosphomannomutase and mannose-1-phosphate guanylyltransferase assay; type: functional; conditions: 10 µM
[6] = molecular target: T2, Arginase-2, mitochondrial (Homo sapiens) (UniProt P78540); assay: in vitro enzyme assay to detect the production of urea directly proportional to the activity of Arginase II; type: functional; conditions: 33.3 µM; also: in the data most compounds retested in dose-response had high values
T2 sequence (whole entry): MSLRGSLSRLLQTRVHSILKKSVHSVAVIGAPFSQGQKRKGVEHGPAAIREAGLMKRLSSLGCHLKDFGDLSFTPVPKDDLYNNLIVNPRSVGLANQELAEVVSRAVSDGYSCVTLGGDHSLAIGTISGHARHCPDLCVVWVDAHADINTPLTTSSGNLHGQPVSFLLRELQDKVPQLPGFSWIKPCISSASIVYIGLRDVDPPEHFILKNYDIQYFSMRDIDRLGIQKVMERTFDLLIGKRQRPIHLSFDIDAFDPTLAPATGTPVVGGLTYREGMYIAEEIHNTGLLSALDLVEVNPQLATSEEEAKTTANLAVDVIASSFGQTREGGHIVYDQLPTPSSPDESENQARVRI

[7] = molecular target: T3, Proteasome subunit beta (Trypanosoma cruzi) (UniProt O96673); assay: Trypanosoma cruzi proteasome chymotrypsin-like activity (TcProtChymo) assay.; also: in the data most compounds retested in dose-response had high values; type: functional; conditions: 9.37 µM
T3 sequence (whole entry): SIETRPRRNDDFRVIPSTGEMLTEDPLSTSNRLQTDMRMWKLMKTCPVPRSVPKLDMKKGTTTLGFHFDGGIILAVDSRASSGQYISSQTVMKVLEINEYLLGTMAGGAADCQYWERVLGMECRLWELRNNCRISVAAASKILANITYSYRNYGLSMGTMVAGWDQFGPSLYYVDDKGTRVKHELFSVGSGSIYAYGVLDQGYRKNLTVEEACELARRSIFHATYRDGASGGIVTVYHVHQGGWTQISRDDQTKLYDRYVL

[8] = organism: Homo sapiens; assay: To identify inhibition of the IFN signalling (Jak-Stat) pathway via expression of an eGFP reporter gene under the control of an IFN-stimulated response element (ISRE) containing MxA promoter.; type: functional; conditions: 30 µM
[9] = molecular target: T4, Tyrosyl-tRNA synthetase, putative (Trypanosoma cruzi (strain CL Brener)) (UniProt Q4DSP6); assay: Trypanosoma cruzi tyrosyl tRNA synthetase (TcYRS) _High Tyrosine SOP; type: functional; conditions: 30 µM; also: in the data most compounds retested in dose-response had high values
T4 sequence (whole entry): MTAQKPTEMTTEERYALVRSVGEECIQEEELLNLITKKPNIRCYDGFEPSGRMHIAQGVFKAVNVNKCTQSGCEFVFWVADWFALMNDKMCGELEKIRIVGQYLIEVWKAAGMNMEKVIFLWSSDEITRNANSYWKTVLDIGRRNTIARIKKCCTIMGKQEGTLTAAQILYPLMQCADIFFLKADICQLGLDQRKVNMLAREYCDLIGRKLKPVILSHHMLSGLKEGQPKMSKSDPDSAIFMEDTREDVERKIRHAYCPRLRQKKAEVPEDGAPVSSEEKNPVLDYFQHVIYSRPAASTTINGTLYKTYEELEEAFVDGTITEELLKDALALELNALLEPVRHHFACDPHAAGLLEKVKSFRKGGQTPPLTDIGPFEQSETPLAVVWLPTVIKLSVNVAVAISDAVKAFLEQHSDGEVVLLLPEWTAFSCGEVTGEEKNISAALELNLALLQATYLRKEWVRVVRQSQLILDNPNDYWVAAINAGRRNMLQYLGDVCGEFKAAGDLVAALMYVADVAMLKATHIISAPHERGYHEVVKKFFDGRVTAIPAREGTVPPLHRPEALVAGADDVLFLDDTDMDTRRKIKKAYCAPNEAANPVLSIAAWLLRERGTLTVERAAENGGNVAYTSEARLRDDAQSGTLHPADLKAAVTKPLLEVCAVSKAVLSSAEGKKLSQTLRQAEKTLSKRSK

[10] = molecular target: T4, Tyrosyl-tRNA synthetase, putative (Trypanosoma cruzi (strain CL Brener)); assay: Trypanosoma cruzi tyrosyl tRNA synthetase (TcYRS) SOP; type: functional; conditions: 30 µM
[11] = molecular target: Chromo domain-containing protein 1 (Saccharomyces cerevisiae (strain ATCC 204508 / S288c) (Baker's yeast)) (UniProt P32657); assay: ScCHD-1 Enzyme Inhibition Assay; type: functional; conditions: 30 µM; also: in the data most compounds retested in dose-response had high values
Chain of Chromo domain-containing protein 1 (Saccharomyces cerevisiae (strain ATCC 204508 / S288c) (Baker's yeast)) (P32657 whole entry, the tested form may be a part): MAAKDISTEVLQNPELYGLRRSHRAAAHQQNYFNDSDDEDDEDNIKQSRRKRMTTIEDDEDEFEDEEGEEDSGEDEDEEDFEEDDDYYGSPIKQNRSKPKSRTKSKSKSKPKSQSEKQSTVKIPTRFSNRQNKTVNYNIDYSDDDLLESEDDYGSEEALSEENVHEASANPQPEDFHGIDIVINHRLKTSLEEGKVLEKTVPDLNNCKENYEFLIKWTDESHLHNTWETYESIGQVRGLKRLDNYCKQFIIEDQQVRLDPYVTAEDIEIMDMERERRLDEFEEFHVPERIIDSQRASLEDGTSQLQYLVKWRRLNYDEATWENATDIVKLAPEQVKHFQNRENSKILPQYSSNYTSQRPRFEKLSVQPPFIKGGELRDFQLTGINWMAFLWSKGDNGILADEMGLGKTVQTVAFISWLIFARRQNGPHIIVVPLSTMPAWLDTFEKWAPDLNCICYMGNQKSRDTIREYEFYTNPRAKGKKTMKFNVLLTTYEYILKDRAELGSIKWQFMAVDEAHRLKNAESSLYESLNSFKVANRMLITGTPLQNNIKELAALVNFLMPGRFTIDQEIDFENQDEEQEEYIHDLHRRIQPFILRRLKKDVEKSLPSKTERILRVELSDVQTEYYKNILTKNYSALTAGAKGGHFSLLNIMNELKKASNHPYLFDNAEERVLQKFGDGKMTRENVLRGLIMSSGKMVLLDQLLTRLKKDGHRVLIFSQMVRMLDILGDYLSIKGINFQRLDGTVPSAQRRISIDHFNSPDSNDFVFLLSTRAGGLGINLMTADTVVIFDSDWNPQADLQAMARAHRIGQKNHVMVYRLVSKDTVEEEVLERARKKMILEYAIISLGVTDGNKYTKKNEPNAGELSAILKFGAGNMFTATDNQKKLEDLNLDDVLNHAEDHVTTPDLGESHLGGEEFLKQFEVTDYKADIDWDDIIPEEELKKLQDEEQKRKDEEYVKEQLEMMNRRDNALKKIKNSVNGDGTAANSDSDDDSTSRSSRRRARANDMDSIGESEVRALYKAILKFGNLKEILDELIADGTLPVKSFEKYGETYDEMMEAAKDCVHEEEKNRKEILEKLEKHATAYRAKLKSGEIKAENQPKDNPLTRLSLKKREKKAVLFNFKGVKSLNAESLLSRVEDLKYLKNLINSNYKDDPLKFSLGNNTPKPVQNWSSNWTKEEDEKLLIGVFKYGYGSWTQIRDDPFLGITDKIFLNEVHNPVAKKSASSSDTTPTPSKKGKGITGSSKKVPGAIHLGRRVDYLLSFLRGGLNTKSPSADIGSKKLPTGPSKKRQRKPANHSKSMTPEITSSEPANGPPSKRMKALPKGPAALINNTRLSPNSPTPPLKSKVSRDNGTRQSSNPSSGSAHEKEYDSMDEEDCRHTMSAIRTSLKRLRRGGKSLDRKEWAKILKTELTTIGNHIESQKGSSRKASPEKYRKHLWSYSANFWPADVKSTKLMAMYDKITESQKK

| Structure (SMILES) | Percent Effect [1] | Percent Effect [2] | Percent Effect [3] | Percent Effect [4] | Percent Effect [5] | Percent Effect [6] | Percent Effect [7] | Percent Effect [8] | Percent Effect [9] | Percent Effect [10] | Percent Effect [11] |
| --- | --- | --- | --- | --- | --- | --- | --- | --- | --- | --- | --- |
| CNC(=O)COc1ccc(CNCc2ccc(F)cc2F)cc1 | -3.24% | 6.94% | 7.47% | -14.2% | -5.93% | -1.32% | 18.6% | 6.07% | 4.21% | 5.13% | -3.63% |
| Cc1nc(CN2CCCC(NCCOc3ccccc3)C2)no1 (stereo not given) | -2.53% | 2.53% | -4.3% | -3.12% | -1.98% | 2.28% | 28.9% | -12.5% | 2.46% | -1.27% | -6.02% |
| O=C(Cc1cccnc1)N1CCC2(CC1)CCN(C1CCOCC1)C2 | -5.91% | 0% | 0.681% | -0.504% | -1.67% | -2.76% | 1.83% | 15.5% | 1.07% | -1.24% | 1.45% |
| CCc1nc(C2CCCN2CC(=O)Nc2c(C)n[nH]c2C)no1 (stereo not given) | 1.31% | -2.6% | -3.26% | 6.7% | -5.62% | 5.34% | 3.38% | 16.5% | 1.94% | 7.32% | -0.363% |
| CCOc1ccc(S(=O)(=O)NC(=O)CCC2CCCO2)cc1 (stereo not given) | -3.8% | 13.5% | -7.18% | -5.67% | 0.283% | -5.21% | 17.5% | 1.86% | 10.3% | 18.5% | -9.06% |
| COC[C@@]12CCO[C@@H]1CCN(C(=O)Cc1ccccc1F)C2 | 0.597% | 19.2% | -6.38% | 8.82% | -0.595% | -3.19% | 12.2% | 5.78% | 8.33% | 11.1% | -3.06% |
| CCCc1n[nH]c(C2CN(C(=O)CCCn3cccn3)CCO2)n1 (stereo not given) | -4.8% | -4.17% | -0.0148% | -2.33% | -2.82% | -0.883% | 7.89% | -2.8% | -1.05% | -2.56% | 5.04% |
| COCCN(C)C[C@@H]1CN(C(=O)c2ccoc2)C[C@@H]1CO | -3.19% | 2.7% | -0.15% | 1.89% | 6.56% | -1.43% | 5.34% | 4.14% | 6.88% | 9.76% | -2.44% |
| Cc1ccccc1C(=O)N1CCC(n2nnc3cc(F)ccc32)CC1 | -4.02% | 5.33% | 12% | 0.882% | -3.35% | 1.17% | 5.02% | 7.34% | 4.25% | 11.5% | -5% |
| Cc1cccc(-c2nc(CN3CCc4cnc(C)nc4C3)no2)c1 | -6.65% | 7.79% | 64% | 10.5% | 0.374% | 1.42% | 0.169% | -1.99% | 10.7% | 9.76% | -4.89% |
| CCc1nc(CN2CCCN(C(=O)C(C)n3cncn3)CC2)cs1 (stereo not given) | -4.01% | 2.6% | -3.41% | 4.94% | -6.93% | 6.05% | 4.05% | 19.8% | 4.85% | 2.44% | -3.41% |
| CC(C)CN1CCc2[nH]cnc2C12CCN(C(=O)c1cccnc1)CC2 | -8.51% | 0% | -4.57% | 3.2% | -3.99% | -1.56% | 14.3% | 12.4% | -3.83% | -6.17% | -6.87% |
| COC(=O)[C@H](C)NC(=O)c1cc(-c2cccc(Cl)c2)no1 | -6.04% | 5.26% | -4.37% | -0.548% | 2.43% | -4.73% | 21.2% | 6.45% | 5.32% | 10.4% | -8.08% |
| c1ccc(OCCN2CCCC(c3noc(C4CC4)n3)C2)cc1 (stereo not given) | -8.89% | 0% | 3.25% | -3.02% | -3.02% | -1.56% | 10.1% | 6.37% | -4.92% | 1.24% | -2.68% |
| Cc1ccsc1CN(Cc1ccccn1)CC(C)C | -2.24% | 1.39% | -11.5% | 11.7% | 4.76% | 8.39% | 8.95% | -27.8% | 7.37% | 7.69% | -1.62% |
| O=C(c1ccc(O)cc1)N1CCN(C(=O)c2ccc3c(c2)COC3)CC1 | -4.15% | 10.1% | -4.98% | 13.3% | -1.98% | -2.66% | 4.01% | -19.9% | 4.43% | 8.86% | -6.29% |
| CC(=O)N1CC(=O)N(c2cnn(C)c2)CC12CCN(CC1CC1)C2 (stereo not given) | -2.91% | 0% | 1.91% | 0.306% | -3.52% | 1.67% | 0.423% | -7.14% | 4.95% | 1.22% | -0.193% |
| CCS(=O)(=O)N1CCC[C@]2(C(=O)N(C)C)CN(c3ncccn3)C[C@@H]2C1 | 2.18% | 10.7% | 3.9% | 3.64% | 0.193% | -53.9% | 7.52% | -10.8% | 3.12% | 22.5% | -10.2% |
| CCc1cccc(N2CCC(NC(=O)c3ccc(=O)[nH]n3)CC2)c1 | -0.605% | 3.8% | 2.33% | 1.07% | -4.82% | 4.52% | 15.8% | 21% | 5.21% | 15.2% | -11.3% |
| Cc1ccn2cc(C(=O)N3CCCC3c3c(C)nn(C)c3C)nc2c1 (stereo not given) | -7.15% | 8.86% | 7.77% | -1.49% | -3.79% | 1.5% | 9.09% | 4.07% | 5.21% | 0% | -3.05% |
